mIDH1 inhibitor = blocks human mutant IDH1 R132H enzyme; IDH1-R132H enzyme, NADPH consumption, diaphorase/resazurin fluorescence; Potency, µM (top dose mostly 76.6 µM), for the others: top-dose activity change, negative = inhibition, most hits filed as inhibitors; 0.093% of 390,000 active; note: potency is the fitted concentration of half-maximal effect; % is set by controls: 0 for no effect and ±100 for the full control effect; nearly all actives have a fitted effect of over 65% in size
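IDH1-R132H (0.5 ug/mL) preincubated 30 min with compound, then NADPH (0.016 mM) and alpha-KG (2 mM) added; 80 min at RT, pH 7.5. Remaining NADPH coupled via diaphorase/resazurin to fluorescence (540/590 nm); concentration-response curves normalized to no-enzyme control.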
ASM inhibitor = inhibitors of human secretory acid sphingomyelinase | P17405 | placental ASM, HMU-PC fluorogenic substrate, 60 min | Potency, µM (series often up to 57.5 µM), inactives show at the top dose activity change, negative = inhibition, usual class: inhibitors | 0.006% of 340,000 active | AID 504937; note: potency is the fitted concentration of half-maximal effect
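Human placenta-derived ASM enzyme was preincubated with compound for 10 minutes at room temperature, then given fluorogenic substrate HMU-PC0 (9 uM final) for 60 minutes at 37 °C; a pH 10 stop preceded fluorescence reading at Ex 386/Em 447 nm.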
LDHA block = LDHA (human) enzyme inhibition; purified LDHA, NADH/diaphorase-resazurin fluorescence; active compounds read low; activity change, % (values are at about 110 or 230 µM); 0.15% of 480,000 active; in the data active = activity change below about -30%; inconclusive = mostly about -25% to -30%;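 note: plate controls were DMSO wells for no effect and wells without enzyme for full effect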
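Remaining NADH was detected by diaphorase (0.133 mg/mL) converting 37 µM resazurin to fluorescent resorufin, read at 0 and 20 minutes. The preceding 5-minute room-temperature reaction used 2 nM LDHA, 0.2 mM sodium pyruvate and 0.06 mM NADH at pH 7.4.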
Mito fusion act = inhibitors of mitochondrial division or activators of mitochondrial fusion; 0.23% of 320,000 active; Potency, µM (doses to about 46.1 µM), for the others: at the highest dose growth rescue (activation), actives largely listed as activators; S. cerevisiae fusion-defective mutant growth rescue, CellTiterGlo 48 h; note: potency is the fitted concentration of half-maximal effect; % of control where 0% means no effect; nearly all actives have a fitted effect of over 45% in size
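Temperature-sensitive fusion-defective S. cerevisiae (e.g. fzo1-1, mgm1-5) were grown with compound in YPEG medium (3% ethanol, 3% glycerol) for 48 hours at 37C. Growth rescue was measured as viability by CellTiterGlo luminescence after 10 minutes at ambient.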
ClpP mod = qHTS Assay for Activators of ClpP | AID 651965, 2013 | 1.9% of 340,000 active | purified B. subtilis ClpP, FRET peptide cleavage, 20 min | ATP-dependent Clp protease proteolytic subunit (Bacillus subtilis (strain 168)), P80244 | Potency, µM (titrated, usually from 57.5 µM), for inactives: at the top dose activity change, negative = active; active = well fitted falling curve with a large enough effect; inconclusive = small, poorly fitted or top-dose-only effect; inactive = no such curve, though single readings can be large or run the other way; note: potency is the fitted concentration of half-maximal effect; the source files actives as falling curves though it sought activators and does not explain the sign; nearly all actives have a fitted effect of over 65% in size
Target sequence (P80244 whole entry, looked up): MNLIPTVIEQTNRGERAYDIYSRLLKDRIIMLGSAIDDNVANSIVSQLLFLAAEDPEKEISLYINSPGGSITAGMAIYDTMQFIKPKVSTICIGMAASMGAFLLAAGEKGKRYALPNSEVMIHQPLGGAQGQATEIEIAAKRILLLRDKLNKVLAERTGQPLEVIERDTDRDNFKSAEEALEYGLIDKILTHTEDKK
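Purified B. subtilis ClpP, 10 microg/mL final in Tris/HCl pH8 with KCl, BSA, glycerol and Tween-20, cleaved an Abz/nitrotyrosine-quenched decapeptide. Fluorescence (ex 320, em 430) was read at 0 and 20 min at room temperature. Delta was normalized to 5.8 microM ADEP and DMSO/no-enzyme controls.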
RGS4 inh = human RGS4 inhibition | P49798 | Transcreener GDP fluorescence polarization, RGS4-accelerated GTP hydrolysis | Potency, µM (series often up to 114 µM), for the others: at the highest dose activity change, negative = inhibition, hits mostly inhibitors | 0.039% of 390,000 active; note: potency is the fitted concentration of half-maximal effect; % is set by controls: 0 for no effect and ±100 for the full control effect; nearly all actives have a fitted effect of over 75% in size
Target sequence (P49798 whole entry, looked up): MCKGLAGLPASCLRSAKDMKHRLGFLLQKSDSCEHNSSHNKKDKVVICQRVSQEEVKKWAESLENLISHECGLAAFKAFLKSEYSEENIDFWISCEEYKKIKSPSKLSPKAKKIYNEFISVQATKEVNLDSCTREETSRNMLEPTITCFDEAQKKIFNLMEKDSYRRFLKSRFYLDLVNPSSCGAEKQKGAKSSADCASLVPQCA
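MLSMR compounds (23 nl, pin-transferred) preincubated 10 min at room temperature with a 500nM (2x) first reagent, then RGS4 at 900nM (2x) plus Transcreener GDP mix added; fluorescence polarization (620/688 nm) read before and after 90 min at 30 °C.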
Numbers without * were called inactive; i = inactive; ? = inconclusive; . = not tested or not shown; [ ] = dose if it differs, or a comment. The sample as a whole holds a higher share of hits than the screen did. Unless noted, calls come from the whole dose curve; as a rule, active = well fitted curve in the direction sought with a large enough effect; inconclusive = small, poorly fitted or top-dose-only effect, or another doubt; inactive = no such curve, though single readings can be large; an effect the other way counts as inactive or inconclusive.

SMILES	mIDH1 inhibitor	ASM inhibitor	LDHA block	Mito fusion act	ClpP mod	RGS4 inh
CN(Cc1nc2ccsc2c(=O)[nH]1)C(=O)c1cnn(-c2ccccc2)c1	.	.	-1.4	.	.	.
CC(C)(C)n1nnnc1C(c1cc2cc3c(cc2[nH]c1=O)OCCO3)N1CCSCC1 (stereo not drawn)	-2.5%	92.6%	-3.0	0.7%	25.1µM*	-4.5%
COc1ccc(N2CC(NC(=O)/C=C\c3ccc4c(c3)OCO4)CC2=O)cc1 (stereo not drawn)	0.0%	.	-7.7	.	28.2µM*	-6.9%
CN(C)c1ccc(C(CNS(=O)(=O)c2ccc(F)cc2)c2c[nH]c3ccccc23)cc1 (stereo not drawn)	2.5%	-18.7%	-6.2	-0.8%	-4.2%	-3.2%
COc1cccc(CN(C)C(=O)c2cc(-c3cccs3)nc3ccccc23)c1	3.1%	34.0%	-7.7	0.2%	31.6µM*	-21.5%
C=CCOc1ccc(C2OC34CCCCC3C(C#N)(C#N)C2(C#N)C(=N)O4)cc1 (stereo not drawn)	7.4%	i	7.6	-1.1%	22.4µM*	-11.0%
Cc1cc(C)nc(SCC(=O)N2CCc3ccccc32)n1	0.0%	2.9%	0.1	.	0.2%	1.8%
CCCCNc1ccccc1C(=O)OCC(=O)Nc1ccc(S(N)(=O)=O)cc1	6.8%	i	-0.8	-0.3%	28.2µM*	1.4%
CCOc1ccc2nc(COc3cc(C)cc(C)c3)[nH]c2c1	.	.	0.2	.	.	.
COC(=O)CC1C(=O)NCCN1S(=O)(=O)c1ccc(F)cc1 (stereo not drawn)	.	.	7.2	.	.	.
COc1ccc(C2c3c(n(C)c4ccccc34)C(=O)N2CC(=O)Nc2ccc(Cl)cc2)cc1 (stereo not drawn)	0.7%	.	-17.5	.	17.8µM*	19.2%
Cc1ccc(OCCn2cc(/C=C3\C(=O)NN(c4ccccc4)C3=O)c3ccccc32)cc1	15.1%	-23.6%	-5.0	10.8%	17.8µM*	-14.2%
COc1ccc(C2Nc3ccccc3C(=O)N2Cc2ccccc2)cc1COc1ccccn1 (stereo not drawn)	0.0%	127.3%	3.4	4.1%	25.1µM*	19.8%
CCc1cccc(C)c1NC(=O)CN1C(=O)c2c(c3ccccc3n2C)C1c1ccc(OC)cc1 (stereo not drawn)	5.7%	.	0.9	.	25.1µM*	-21.7%
CC(CNC(=O)c1ccc2c(c1)nc1n2CCCC1)c1ccccc1 (stereo not drawn)	.	.	-1.6	.	.	.
CCCc1nnc(NC(=O)CCC(=O)Nc2ccc(Cl)cc2)s1	-10.0%	-1.0%	-5.8	-6.7%	-0.8%	36.2%
COc1cc(NC(=O)Cn2c(C)nc3c(sc4cccc(F)c43)c2=O)cc(OC)c1OC	.	.	-7.9	.	.	.
Cc1ccccc1OCC(=O)Nc1ccc(-c2nc3ncccc3o2)cc1	0.0%	.	-6.7	.	4.5%	-10.2%
O=C(N/N=C/c1ccc(Br)cc1)c1ccc(Br)o1	2.1%	-1.0%	-31.7*	2.1%	-2.2%	-41.8%
CCN(CC)S(=O)(=O)c1ccc(C(=O)OCC(=O)Nc2ccc(-c3nc4ccc(C)cc4s3)cc2)cc1	12.2%	53.6%	-8.7	-0.7%	?	-1.2%
CCCN1CCC(=NNc2ccc(S(N)(=O)=O)cc2[N+](=O)[O-])CC1	11.9%	1.4%	-3.4	-2.3%	14.1µM*	-8.5%
Cc1ccc(NC(=O)Cn2c(=O)n(Cc3ccc(C(=O)NCc4ccc5c(c4)OCO5)cc3)c(=O)c3ccccc32)cc1	6.8%	.	1.2	.	22.4µM*	-14.5%
CCCCC/C=C\C/C=C\C/C=C\C/C=C\CCCC(=O)O[C@@H](CO)COC(=O)CCCCCCCCCCCCCCCCC	.	.	.	.	.	i
O=C(Nc1sc2c(c1C(=O)O)CCCC2)c1cccs1	22.4%	3.5%	0.0	?	2.6%	-12.5%
Clc1cccc(N2CCN(CCCN3CCN(c4ccccc4)CC3)CC2)c1	-3.8%	-5.3%	-5.3	.	.	3.5%
COc1ccc(NS(=O)(=O)c2cc(NC(=O)/C=C/c3cccs3)ccc2N2CCOCC2)cc1	-5.2%	-17.8%	-1.6	-22.3%	28.2µM*	-22.6%
CCCc1noc(CSc2nnnn2-c2cc(C)ccc2OC)n1	.	.	2.6	.	.	.
COc1ccccc1C(=O)NCCC(=O)NNC(=O)c1ccccc1O	-0.3%	.	3.3	2.2%	25.1µM*	9.1%
Cc1cccc(C(=O)NNC(=O)c2ccc3ccccc3c2)c1	-3.0%	0.1%	-38.5*	.	-9.9%	-13.4%
c1ccc2nc3ccccc3nc2c1	-13.2%	-2.7%	2.0	-0.6%	-5.0%	4.0%
